From PubChem BioAssay
JMJD2A Tudor = blocks the human JMJD2A Tudor domain; actives 4.4% (n = 390,000); O75164; Potency, µM (top dose mostly 114 µM), without a hit: at the top dose activity change, negative = inhibition, hits mostly inhibitors; AlphaScreen JMJD2A-Tudor / H3K4me3 peptide binding; further: on the % scale 0 is the no-effect control and ±100 the full control effect; nearly all actives have a fitted effect of over 50% in size
Sfp inh = Sfp phosphopantetheinyl transferase inhibition. Q9F4F7. Biochemical Sfp PPTase activity, qHTS. Potency, µM, without a hit: largest response in the series, negative = inhibition, hits mostly inhibitors. actives 3.5% (n = 310,000). AID 1490;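 further: the enzyme is Sfp with the accession as filed and its product quenches rhodamine fluorescence; 0% = enzyme reaction without inhibitor and -100% = no enzyme wells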
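Buffer: 50 mM Hepes-Na pH 7.6, 10 mM MgCl2, 0.01% Nonidet P-40, 0.01% BSA. Enzyme 15 nM, pre-exposed to compound 15 min; substrates then added and fluorescence change tracked over 30 min.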
L3MBTL1 inh = blocks human L3MBTL1. AlphaScreen L3MBTL1–H3K9me1 peptide binding. AID 485360. actives 0.66% (n = 230,000). Q9Y468. Potency, µM (highest dose often 57.1 µM), inactives show at the top dose activity, negative = inhibition, actives largely listed as inhibitors; further: on the % scale 0 is the no-effect control and ±100 the full control effect; nearly all actives have a fitted effect of over 60% in size
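First, the protein-peptide complex forms for 30 min at room temperature (L3MBTL1 50 nM, biotinylated H3K9me1 peptide 75 nM). Next, compounds are pin-transferred and incubated 30 min. Finally, AlphaScreen beads are added and read after 30 min.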
HP1b chromo inh = blocks HP1-beta chromodomain binding to methylated histone tails. P83916. AlphaScreen HP1-beta / biotin-H3K9me3 peptide binding. Potency, µM (top dose mostly 114 µM), inactives show at the highest dose activity change, negative = inhibition, actives largely listed as inhibitors. actives 0.56% (n = 390,000). AID 540317; further: nearly all actives have a fitted effect of over 70% in size
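AlphaScreen: HP1-beta (50 nM) preformed 30 min with biotin-H3(1-18)K9me3 peptide (50 nM) in PBS pH 7.4, 0.01% Tween-20. Compound added for 30 min at RT, then streptavidin donor/nickel chelate acceptor beads (10 ug/mL) for 30 min.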
BAZ2B block = blocks human BAZ2B; Q9UIF8; AlphaScreen BAZ2B-H3K14Ac peptide displacement; Potency, µM (series often up to 114 µM), inactives show top-dose activity change, negative = inhibition, usual class: inhibitors; actives 4.4% (n = 360,000); further: on the % scale 0 is the no-effect control and ±100 the full control effect; nearly all actives have a fitted effect of over 60% in size
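Inhibition is scored as reduced AlphaScreen emission. The BAZ2B/b-H3(5-23)K14Ac complex (50 nM each) in PBS pH 7.4, 0.01% Tween-20 meets compound (up to 110 uM) for 30 min at RT before bead addition.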
G9a inh = inhibitors of human histone lysine methyltransferase G9a. Potency, µM (doses to about 102 µM), for inactives: top-dose activity, negative = inhibition, usual class: inhibitors. G9a H3K9 monomethylation, AlphaScreen, 2 h. actives 8.8% (n = 350,000); further: on the % scale 0 is the no-effect control and ±100 the full control effect; nearly all actives have a fitted effect of over 75% in size
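G9a (20 nM) preincubated 15 min RT with compounds, then 500 nM biotinylated H3K9 peptide and 20 uM SAM added; 2 h RT reaction. Monomethyl-H3K9 product detected by AlphaScreen with anti-H3K9me1 antibody, streptavidin donor and anti-rabbit IgG acceptor beads.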
Numbers without * were called inactive; ? = inconclusive; . = no result shown; [ ] = another dose, or the depositor's remark. Most compounds without a hit are left out; they make up all but 12% or so of the library. The call rests on the fitted dose curve; in most records, active means well fitted curve in the direction sought with a large enough effect; inconclusive means small, poorly fitted or top-dose-only effect, or another doubt; inactive means no such curve, though single readings can be large; an effect the other way counts as inactive or inconclusive. Potency means the concentration at half of the fitted maximal effect.

SMILES	JMJD2A Tudor	Sfp inh	L3MBTL1 inh	HP1b chromo inh	BAZ2B block	G9a inh
COc1cccc(CN(C)CC(=O)NC(=O)NCc2ccco2)c1	89.1µM*	5.4%	-3.0%[11.4 µM]	50.1µM*	50.1µM*	10.6%[12.7 µM]
C=CCc1ccccc1OCC(O)CN1CCN(c2ccc(OC)cc2)CC1 (configuration not stated)	17.8µM*	-4.6%	-9.1%	?	50.1µM*	?
COC(=O)CC1Oc2ccc(C)cc2NC1=O (configuration not stated)	-13.4%	-4.0%	.	38.0%	9.5%	3.7%
Cc1ccc(NC2=C(Cl)C(=O)c3ccccc3C2=O)cc1	?	15.9%	-6.1%	-19.9%	?	79.4µM*
CC(C)N1C(=O)c2ccc(C(=O)O)cc2C1=O	1.4%	12.8%	-7.5%[11.4 µM]	52.9%	2.0%	-26.6%[12.7 µM]
Cc1cccc(-c2nc(CCNC(=O)c3ccccc3Br)cs2)c1	-1.0%	.	.	51.9%[57 µM]	30.0%	0.4%[59 µM]
COCCNC(=S)NCc1ccc2[nH]c3c(c2c1)CCCC3	56.2µM*	10.9%	.	-18.1%	.	44.7µM*
CC1=C([N+](=O)[O-])C(c2ccccc2)C2=C(N1)c1ccccc1C2=O (configuration not stated)	25.1µM*	?	.	?	35.5µM*	10µM*
COCCn1nnnc1C(c1ccc2ncccc2c1)N1CCN(c2ccccc2F)CC1 (configuration not stated)	-25.2%	-0.7%	14.1%	30.9%	50.1µM*	8.91µM*
CC(=O)c1cccc(NC(=S)NCCC2=CCCCC2)c1	-9.4%	9.1%	13.8%	1.7%	-3.2%	11.1%[59 µM]
COCCn1nnnc1C(c1cc2cc(C)ccc2[nH]c1=O)N1CCN(C2CCCCC2)CC1 (configuration not stated)	-5.2%	-3.5%	.	25.9%	2.1%	-26.7%[0.0925 µM]
O=C1C(=O)N(Cc2cccnc2)C(c2cccc(O)c2)/C1=C(\O)c1ccc2c(c1)OCCO2 (configuration not stated)	12.8%	5.4%	.	32.7%	?	35.5µM*
C[n+]1ccccc1N1CCN(c2ccccc2Cl)CC1	79.4µM*	-7.3%	4.0%	-1.2%	-13.7%	3.98µM*
O=[N+]([O-])c1ccc(N/N=C/c2ccc(O)c(O)c2O)c(S(=O)(=O)N2CCOCC2)c1	44.7µM*	7.08µM*	-25.2%	20µM*	31.6µM*	.
S=c1[nH]ncn1/N=C/c1ccc(Br)cc1	7.94µM*	-6.4%	-2.3%	-5.3%	-29.1%	1.26µM*
O=C(c1cccs1)N1CCCc2cc(NS(=O)(=O)c3ccc(F)cc3F)ccc21	-18.5%	.	.	15.4%	-23.0%	10.9%[59 µM]
CC1(C)NC(C(=O)O)Cc2c1[nH]c1ccccc21 (configuration not stated)	-16.5%[11.4 µM]	9.4%	6.2%	-1.0%	-22.5%	25.1µM*
CC1=C(C(=O)Nc2cccnc2)C(c2ccc(F)cc2)n2nc(-c3cccc(C)c3)nc2N1 (configuration not stated)	-17.6%	.	.	18.7%	0.3%	4.3%[59 µM]
COc1ccc(CSc2nc3ccccc3c(=O)n2CCCN2CCOCC2)cc1F	-35.0%	-19.2%	-3.9%	19.2%	-33.1%	?
O=C(c1noc2c1CCc1ccccc1-2)N1CCc2ccccc2C1	.	1µM*	.	.	20.8%	2.6%[12.7 µM]
Cc1ccc2c(CN3CCN(C(=O)c4ccc(Br)cc4)CC3)cc(=O)oc2c1	0.0%	.	.	32.9%	-15.8%	-5.4%[59 µM]
Cc1ccc(C)c(N2CCN(CCCNC(=O)Cn3c(-c4cccs4)cc4ccccc43)CC2)c1	?	.	.	16.3%	35.5µM*	?
COCCN=c1scc(-c2cc(OC)ccc2OC)n1/N=C/c1c[nH]c2ccccc12	39.8µM*	6.9%	?	?	11.2µM*	10µM*
COn1c(SC2CCCCC2)nc2ccccc2c1=O	27.3%	-18.6%	2.8%	77.8%	43.1%	22.4µM*
Cc1cccc(OC(=O)c2snnc2C)c1C	31.1%	.	.	47.6%	4.1%	?
SMILES	JMJD2A Tudor	Sfp inh	L3MBTL1 inh	HP1b chromo inh	BAZ2B block	G9a inh
CCOC(=O)c1sc2cc([N+](=O)[O-])cc(SCCO)c2c1N	-5.9%	-7.0%	-18.5%	4.0%	-9.5%	7.1%[59 µM]
COc1ccc(-c2csc(Nc3ccc(S(=O)(=O)Nc4cc(C)on4)cc3)n2)cc1C	?	-27.1%	?	-14.7%	50.1µM*	39.8µM*
Cc1ccc(N[S+](=O)([O-])c2cc3c(cc2CCc2ccccc2)NC(=O)CO3)cc1C	-7.1%	.	.	.	.	.
Cc1[nH]c2ccccc2c1/C=N/Nc1ccc([N+](=O)[O-])cc1	-28.3%	-12.1%	-22.6%	?	?	8.91µM*
c1ccc(-c2noc(-c3cccc4ccccc34)n2)cc1	29.2%	-13.5%	91.2%	202.7%	365.1%	52.8%[12.7 µM]
Cc1cccc2cc(C(c3nnnn3C(C)(C)C)N(Cc3ccco3)CC3CCCO3)c(=O)[nH]c12 (configuration not stated)	25.1µM*	12.3%	?	15.8µM*	50.1µM*	50.1µM*
O=C(CC(c1cccs1)S(=O)(=O)c1ccccc1)c1ccc(F)cc1 (configuration not stated)	9.3%	-1.7%	6.2%	29.6%	-24.2%	8.91µM*
Cc1[nH]c2ccccc2c1/C=N/Nc1nncn1N	-28.9%	8.91µM*	-26.4%	17.4%	50.1µM*	35.5µM*
CCOc1ccc(-c2nnc(SCC(=O)Nc3ccc(C)cc3Cl)o2)cc1	-25.5%	.	.	58.1%	-19.1%	?
COc1ccc(/C=C\c2nc(=O)c3ccccc3o2)cc1	?	13.1%	.	-2.1%[57 µM]	-33.4%	?
O=C(NCc1ccccc1Cl)c1ccc(-n2cnc3cccnc32)cc1	-7.9%	.	.	17.3%	-7.3%	-4.5%[59 µM]
CCOCC(=O)Nc1nc2ccccc2s1	-3.1%	50.1µM*	0.6%	42.3%	13.8%	5.0%[59 µM]
O=C1NC(=O)/C(=C/c2ccccc2Oc2ccc(Cl)cc2)S1	-2.7%	16.8%	6.6%	25.1%	1.8%	-47.7%[59 µM]
Cn1nnnc1SCCNC(=O)C1CCC(=O)N(Cc2ccccc2F)C1 (configuration not stated)	8.6%	19.4%	.	28.5%	-31.6%	-7.6%
O=C1NC(=S)S/C1=C\c1cc2ccccc2nc1N1CCCCC1	44.7µM*	4.5%	-14.6%	-17.3%	-32.7%	-27.7%
O=C(NCc1cccs1)Nc1cccs1	-22.3%	17.8µM*	28.0%	-32.5%	-1.3%	-11.3%[2.33 µM]
